For ten compounds, growth results are on record in PubChem BioAssay (NCI).

The panel holds about 83,000 compounds, 20% with a hit somewhere; the sample as a whole holds those more often.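 Negative percent growth values reflect cell death: -40 means 40% of the cells present at the start died, and -100 means all died.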 Values without a mark were called inactive. The source made the active and inactive calls. How the source made its calls: active means growth percent below 10; inactive means the rest.

Test systems include OVCAR-8 ovarian; OVCAR-5 ovarian; OVCAR-4 ovarian; SK-OV-3 ovarian; IGROV1 ovarian; OVCAR-3 ovarian; HS 578T breast; T-47D breast; BT-549 breast; MDA-MB-435 melanoma; SW-620 colon; MCF7 breast; HCT-116 colon; HCC-2998 colon; KM12 colon; NCI/ADR-RES ovarian.
Common to all, as to test: NCI-60 one-dose screen, 48 h (100 = growth as untreated, 0 = no growth, -100 = all killed)
What all share (conditions): 10 µM unless noted

For `COc1ccc(OC)c(/C=C/c2nc(=S)n(-c3ccc(Cl)cc3)[nH]2)c1`, the growth was 88.6% in the assay on OVCAR-8 ovarian; 116% in the assay on OVCAR-5 ovarian; 91.6% with OVCAR-4 ovarian; 73.5% in the assay on SK-OV-3 ovarian; 40.1% in the assay on IGROV1 ovarian; 29.4% in the assay on OVCAR-3 ovarian. The growth was 98.7% in the assay with HS 578T breast; 72.5% with T-47D breast; 67.2% in the assay with BT-549 breast; -10.3% (active) with MDA-MB-435 melanoma; 50.4% with SW-620 colon; 32% in the assay on MCF7 breast. The results for the growth with HCT-116 colon, in the assay on HCC-2998 colon and in the assay on KM12 colon were 29.6%, 45.6% and 40.9%, respectively.
For `c1ccc(-n2nnnc2-c2cccc3ccccc23)cc1`, the growth with OVCAR-8 ovarian is 30.5%; in the assay on OVCAR-5 ovarian it was 35.5%; in the assay on OVCAR-4 ovarian, 59.6%; in the assay on SK-OV-3 ovarian, 5.6% (active); in the assay with IGROV1 ovarian, 31.4%; with OVCAR-3 ovarian, -26.8% (active). The growth was -12.6% (active) with NCI/ADR-RES ovarian; 31.8% with T-47D breast; 29.5% in the assay on BT-549 breast; -10.5% (active) in the assay on MDA-MB-435 melanoma; 20.8% in the assay with SW-620 colon; 19.8% with MCF7 breast. The figures for the growth with HCT-116 colon and with KM12 colon were 14.9% and 31.3%, respectively.
As for `COc1ccc2c(c1)C(=O)c1c-2c(OCCN(C)C)nc2cc(OC)ccc12`, the growth in the assay with OVCAR-8 ovarian was 4.01% (active); in the assay with OVCAR-5 ovarian, 44.9%; in the assay with OVCAR-4 ovarian, 4.71% (active); in the assay on SK-OV-3 ovarian, 23.9%; in the assay with IGROV1 ovarian it was 6.3% (active); with OVCAR-3 ovarian it was 32.5%. Also, the growth with HS 578T breast was 35.6%; with NCI/ADR-RES ovarian, -11.3% (active); in the assay on T-47D breast it was 47.1%; with BT-549 breast it was 56.6%; with MDA-MB-435 melanoma, 18.5%; in the assay with SW-620 colon, -45.8% (active). Besides, the growth with MCF7 breast was -50% (active); in the assay with HCT-116 colon it was -76% (active); in the assay with HCC-2998 colon, -88.8% (active); in the assay with KM12 colon, -37.4% (active).
As to `Clc1ccc(CCC(Cn2ccnc2)Sc2c(Cl)cccc2Cl)cc1` (stereo unspecified), the growth with OVCAR-8 ovarian was 63.8%; with OVCAR-5 ovarian, 68%; in the assay on OVCAR-4 ovarian it was 60.4%; with SK-OV-3 ovarian it was 91.1%; with IGROV1 ovarian, 59%; in the assay with OVCAR-3 ovarian it was 59.4%. For the same compound, the growth in the assay with HS 578T breast was 90.8%; in the assay with NCI/ADR-RES ovarian it was 28.2%; with T-47D breast, 39.5%; in the assay on BT-549 breast, 52%; with MDA-MB-435 melanoma, 53.9%; in the assay on SW-620 colon, 65.2%. Also, the growth in the assay with HCT-116 colon is 23.2%; in the assay on HCC-2998 colon, 56.6%; in the assay on KM12 colon it was 51.8%.
For the compound `Cc1ccccc1NC(=O)c1cc2ccccc2cc1O`, the growth was 60% in the assay with OVCAR-8 ovarian; 77.9% in the assay on OVCAR-5 ovarian; 56.1% with OVCAR-4 ovarian; 61.1% in the assay on SK-OV-3 ovarian; 30.2% in the assay on IGROV1 ovarian; -10.2% (active) with OVCAR-3 ovarian. In addition, the growth was 27.8% in the assay with NCI/ADR-RES ovarian; 49.9% in the assay with T-47D breast; -0.275% (active) in the assay with BT-549 breast; 28.6% with MDA-MB-435 melanoma; 47.2% with SW-620 colon; 80.5% with MCF7 breast. Moreover, the growth is 30.3% in the assay on HCT-116 colon, 81.5% in the assay with HCC-2998 colon and 23.4% in the assay with KM12 colon.
`COc1cc(/C=C/C(=O)c2ccc(F)cc2)ccc1OCCCCCOc1cc2c(cc1OC)C(=O)N1CCCC1C=N2` (stereo unspecified): the growth in the assay on OVCAR-8 ovarian is 4.8% (active); in the assay with OVCAR-5 ovarian it was -5.07% (active); in the assay on OVCAR-4 ovarian, -37.5% (active); in the assay on SK-OV-3 ovarian, -4.32% (active); with IGROV1 ovarian, -66.5% (active); in the assay on OVCAR-3 ovarian, -8.63% (active). The growth in the assay with HS 578T breast is -24.8% (active); with NCI/ADR-RES ovarian, 8.85% (active); in the assay with T-47D breast, -4.98% (active); in the assay on BT-549 breast, -58% (active); in the assay on MDA-MB-435 melanoma, -87.5% (active); with SW-620 colon, -46.6% (active). Further, the results for the growth with MCF7 breast, with HCT-116 colon and with KM12 colon were 16%, -23.9% (active) and -63.4% (active), respectively.
Take `CCCCCCCCCCCCCCCCCC1=NC(C)(C)CN1CCO`: the growth was 1.75% (active) in the assay on OVCAR-8 ovarian; 82.4% in the assay with OVCAR-5 ovarian; 33.5% in the assay with OVCAR-4 ovarian; -36.2% (active) in the assay with SK-OV-3 ovarian; -26.4% (active) in the assay on IGROV1 ovarian; -9.27% (active) with OVCAR-3 ovarian. Also, the growth in the assay on HS 578T breast is -38.4% (active); with NCI/ADR-RES ovarian, 55.5%; with T-47D breast, -23.9% (active); in the assay on BT-549 breast, 58.9%; with MDA-MB-435 melanoma, -60.1% (active); with SW-620 colon, -60.4% (active). The growth is -59.5% (active) in the assay on MCF7 breast, -87.6% (active) with HCC-2998 colon and -76.3% (active) in the assay with KM12 colon.
On to `O=C(/C=C/c1cc2ccccc2[nH]c1=O)c1ccc(O)cc1`, for which the growth is 22.3% with OVCAR-8 ovarian; 78.6% in the assay with OVCAR-5 ovarian; 62.9% in the assay with OVCAR-4 ovarian; 39.8% in the assay on SK-OV-3 ovarian; 53.8% with IGROV1 ovarian; -18.8% (active) in the assay with OVCAR-3 ovarian. The growth is -27.2% (active) in the assay on HS 578T breast; 36.4% in the assay with NCI/ADR-RES ovarian; 66.1% in the assay with T-47D breast; 28% with BT-549 breast; 34.3% in the assay with MDA-MB-435 melanoma; -10.8% (active) in the assay on SW-620 colon. The growth was 14.7% in the assay on MCF7 breast, 12.9% in the assay with HCT-116 colon, 93.1% in the assay on HCC-2998 colon and -8.87% (active) in the assay with KM12 colon.
For the compound `CC[C@H](C)C(=O)O[C@H]1C[C@@H](C)C=C2C=C[C@H](C)[C@H](CC[C@@H]3C[C@@H](O)CC(=O)O3)[C@H]21`, the growth was 61.9% with OVCAR-8 ovarian; 87.2% in the assay with OVCAR-5 ovarian; 111% in the assay with OVCAR-4 ovarian; 83.7% in the assay with SK-OV-3 ovarian; 55.9% in the assay with IGROV1 ovarian; 102% in the assay with OVCAR-3 ovarian. Moreover, the growth is 94% with HS 578T breast; 32.1% in the assay on NCI/ADR-RES ovarian; 96.7% in the assay with T-47D breast; 82.4% in the assay with BT-549 breast; 87.8% in the assay with MDA-MB-435 melanoma; 99.2% in the assay on SW-620 colon. The growth in the assay with HCT-116 colon is 51.7%; in the assay on HCC-2998 colon, 97.5%; in the assay with KM12 colon it was 109%.
For `CC12CCC3C(CCC4CC(=O)/C(=C\O)CC43C)C1CCC(=O)O2` (stereo unspecified), the growth is 101% in the assay with OVCAR-8 ovarian; 95.7% with OVCAR-5 ovarian; 112% in the assay on OVCAR-4 ovarian; 128% in the assay with SK-OV-3 ovarian; 95.1% in the assay with IGROV1 ovarian; 114% with OVCAR-3 ovarian. In addition, the growth is 96.1% in the assay on NCI/ADR-RES ovarian; 117% with T-47D breast; 112% in the assay with BT-549 breast; 110% in the assay with MDA-MB-435 melanoma; 110% with SW-620 colon; 102% in the assay with MCF7 breast. In addition, the growth is 100% with HCT-116 colon, 101% with HCC-2998 colon and 115% in the assay on KM12 colon.
